Here are results for ten compounds from PubChem BioAssay.

Molecules are shown by their SMILES. Activity calls are given as the source filed them.

The assay is described as follows: probe aXIP binding to arrayed compounds – biochemical, NeuroSMM set, 635/667 nm fluorescence, primary screen (AID 1119).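 Also: probe is the protein aXip251-270 applied at 1 µg/mL to compound-printed slides; binding of probe to printed compounds measured as 667 nm fluorescence plus signal to noise.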 As to conditions: small-molecule microarray, higher = more signal, called active from +8 up or from −8 down.
Consider `O=C(O)C1=CC[C@H]2C(=O)N(c3ccccc3)C(=O)[C@@H]12`, for which the composite Z-score is 0.277 (inactive).
The same measure for `CCc1cccc(NC(=O)O[C@H]2[C@H](OC(=O)Nc3ccccc3-c3ccccc3)[C@H](OC(=O)Nc3ccccc3-c3ccccc3)[C@@H](OC)O[C@@H]2CO)c1`: 0.814 (inactive); for `C=C(COC)/C(=C/C[C@@H](OC(C)=O)c1cccc(OCCO)c1)c1cnc2ccccc2c1`: -0.365 (inactive).
Consider `Cc1ccc(S[C@]2(C(=O)NCc3ccccc3)CC(=O)N(Cc3ccccc3C(F)(F)F)[C@@H]2c2ccc(CO)cc2I)cc1`, for which the composite Z-score is -0.915 (inactive).
The same measure for `COCCOC(=O)N1C(=O)[C@@]2(c3cc(C#CC4(O)CCCCCC4)ccc31)[C@H](C(N)=O)[C@H]1C(=O)O[C@H](c3ccccc3)[C@H](c3ccccc3)N1[C@@H]2c1ccc(OCCO)cc1`: 0.133 (inactive).
The same measure for `COc1c(C)cc(-c2cc3c(c(CCc4ccccc4)n2)[Si](C(C)C)(C(C)C)O[C@H]3c2ccccc2)cc1C`: 0.123 (inactive).
On to `COC(=O)[C@@]1(Cc2ccc(F)cc2)[C@H]2c3cc(C(=O)N(C)C)n(Cc4cccc5ccccc45)c3C[C@H]2CN1C(=O)c1ccccc1`, for which the composite Z-score is 0.0828 (inactive).
The result for `CC(C)C[C@@H]1NC(=O)[C@@H]2C[C@H](C(=O)NCCCCCNC(=O)CS)[C@H](c3ccc(O)cc3)N2C1=O` reads -0.442 (inactive); that for `C=C[C@@H](CO)NS(=O)(=O)c1ccc(Br)cc1`, -0.67 (inactive).
The result for `COC(=O)[C@@]1(Cc2ccc(F)cc2)[C@H]2c3cc(C(=O)N(C)C)n(CCF)c3C[C@H]2CN1C(=O)c1ccccc1` reads 0.312 (inactive).
